± gives the standard deviation.

The first experiment concerns MILI (PIWIL2) piRISC loaded with L1MC piRNA (26 nt). As to the kind of experiment: pre-steady-state target cleavage rate (min^-1); guide: L1MC piRNA 5'p-UAACUAAAUACUAUGCAAGCUGUAGG; MIWI and MILI are mouse PIWI proteins and EfPiwi is from a freshwater sponge; tags in brackets are library labels; higher = faster piRNA-guided slicing of the target. To be noted: auxiliary factor: 500 nM mouse GTSF1. The protocol:
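Cleave-'n-Seq: a library of target RNAs (target site embedded in constant flanks, ACAGCATTCCGCGTTAGTGATATCCG... 5' flank; DNA-blocked outside the site) at 0.1 nM was incubated with 1 nM active mouse MILI or MIWI piRISC (synthetic 5'-monophosphorylated piRNA guide) with or without 500 nM mouse GTSF1 at 33 °C for 1 min to 16 h. Uncleaved targets were sequenced and normalised to non-target controls, and the pooled three trials were fitted to a burst-and-steady-state model to give the pre-steady-state cleavage rate (min^-1; k3 is constrained to at most 1e-4). Sequence is the target site only; target names encode pairing extent (gX:gY) and contiguous / 1-mismatch / 2-mismatch / bulge geometry. Fits with R² ≤ 0 are excluded.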
Regarding UCCUGGAACUGCUAGCAUAGUAUUUAGUUA, the “pre-steady-state target cleavage rate” value is 0.215 ± 0.015. As for UCCUGGAUGUGCUUUCAUAGUAUUUAGUUA, the “pre-steady-state target cleavage rate” value worked out at 0.126 ± 0.018. Consider UCCUGGUACAGCUUGCAUAGUAUUUAUUUA, for which the “pre-steady-state target cleavage rate” value is 0.166 ± 0.037. With UCCUCCUACAGCUUGCAUAGUAAAAAGAAA, the “pre-steady-state target cleavage rate” value worked out at 0.075 ± 0.02. As to UCCUGGUACAGCUUGCAUAGUCUUUAGUUA, the “pre-steady-state target cleavage rate” value amounted to 0.152 ± 0.025.

Take UCCUGGAUGUCCUUGCAGAGUAUUUAGUUA: the “pre-steady-state target cleavage rate” value came out at 0.0231 ± 0.011. The same measure, in the same setting: then UCCUGGUACAGCUUGCAUAGUAUUCUAGUUA, with 0.353 ± 0.088; and UCCUGGAACAGCUUGCAUAGUAUUUCAGUUA, with 0.131 ± 0.028. Regarding UCCUCCUACAGCUACGAUAGUAUUUAGUAA, the “pre-steady-state target cleavage rate” value was determined as 0.174 ± 0.024. Consider UCCUGGUACAGCUUGCUUAGUUUUUAGUUA, for which the “pre-steady-state target cleavage rate” value worked out at 0.0347 ± 0.011. As to UCCUCCUACACUUGCAUAGUAUUUAGUUA, the “pre-steady-state target cleavage rate” value stood at 0.248 ± 0.016.

As for UCCUGCUUCAGCUUGCAAAGUAUUUAGUUA, the “pre-steady-state target cleavage rate” value was 0.122 ± 0.0063. For the sequence UCCUGGAUGUCGAACCAUAGUAUAUAGUAA, the “pre-steady-state target cleavage rate” value is less than 0.0001. Same read-out and setting: then UCCUGGAUGAGCUUGCAAAGUAUUUAGUUA, with 0.0794 ± 0.011; and UCCUGGUACUGCUUGCUUAGUAUUUAGUUA, with 0.197 ± 0.015; and UCCUGGAACAGCUUGCAUAGAUAUUAGUUA, with 0.0112 ± 0.0053.

As for UCCUGGAUGAGCUUGAUAGUAUUUAGUUA, the “pre-steady-state target cleavage rate” value is 0.017 ± 0.0068. As to UCCUGGAUGUGCUUGCAUUGUAUUAAGUUA, the “pre-steady-state target cleavage rate” value is 0.0663 ± 0.014. For UCCUGGAUCAGCUUGCAUACUAUUUAGAUA, the “pre-steady-state target cleavage rate” value was 0.0139 ± 0.0058.

As to UCCUGGAUGAGCUUCAUAGUAUUUAGUUA, the “pre-steady-state target cleavage rate” value is 0.0977 ± 0.012. As for UCCUGGUACAGCUUGCAUAGUAUUUGAGUUA, the “pre-steady-state target cleavage rate” value stood at 0.178 ± 0.034. As to UCCUGGAUGUCCUUGCAUAGUAUUUCAGUUA, the “pre-steady-state target cleavage rate” value was 0.0665 ± 0.022. On the same count and under the same terms, then UCCUGGAUCAGCUUCGAUAGUAUUUAGAAA, with 0.0608 ± 0.017.

The same experiment, now with this note: auxiliary factor: none (no GTSF1).
In the case of UCCUGGAACUGCUAGCAUAGUAUUUAGUUA, the “pre-steady-state target cleavage rate” value was 0.00611 ± 0.0019. As to UCCUGGAUGUGCUUUCAUAGUAUUUAGUUA, the “pre-steady-state target cleavage rate” value was found to be 0.00919 ± 0.0024. Regarding UCCUGGUACAGCUUGCAUAGUAUUUAUUUA, the “pre-steady-state target cleavage rate” value was 0.0109 ± 0.0041. Consider UCCUGGUACAGCUUGCAUAGUCUUUAGUUA, for which the “pre-steady-state target cleavage rate” value is 0.00831 ± 0.003. With UCCUGGAUGUCCUUGCAGAGUAUUUAGUUA, the “pre-steady-state target cleavage rate” value was found to be 0.00501 ± 0.0024. On the same count and under the same terms, then UCCUGGUACAGCUUGCAUAGUAUUCUAGUUA, with 0.00551 ± 0.0045.

UCCUGGUACAGCUUGCUUAGUUUUUAGUUA: the “pre-steady-state target cleavage rate” value stood at 0.00709 ± 0.0023. For the sequence UCCUCCUACACUUGCAUAGUAUUUAGUUA, the “pre-steady-state target cleavage rate” value amounted to 0.00564 ± 0.002. Same read-out and setting: then UCCUGCUUCAGCUUGCAAAGUAUUUAGUUA, with 0.00828 ± 0.0015; and UCCUGGAUGUCGAACCAUAGUAUAUAGUAA, with less than 0.0001; and UCCUGGAUGAGCUUGCAAAGUAUUUAGUUA, with 0.00483 ± 0.0028.

For UCCUGGUACUGCUUGCUUAGUAUUUAGUUA, the “pre-steady-state target cleavage rate” value stood at 0.0115 ± 0.0025. Regarding UCCUGGAUGAGCUUGAUAGUAUUUAGUUA, the “pre-steady-state target cleavage rate” value amounted to 0.00442 ± 0.0028. In the case of UCCUGGAUGUGCUUGCAUUGUAUUAAGUUA, the “pre-steady-state target cleavage rate” value is 0.00354 ± 0.0033. Consider UCCUGGAUGUCGAACGUUAGUAUUUACGUUA, for which the “pre-steady-state target cleavage rate” value is less than 0.0001.

Consider UCCUGGAUGAGCUUCAUAGUAUUUAGUUA, for which the “pre-steady-state target cleavage rate” value amounted to 0.00515 ± 0.002.

As to UCCUGGUACAGCUUGCAUAGUAUUUGAGUUA, the “pre-steady-state target cleavage rate” value came to 0.00534 ± 0.0027.

The record behind these values is the supplement of paper PMC10338343.
